An excerpt weighted towards active compounds, which were near 12% of everything screened.
L3MBTL1 inh = L3MBTL1 (human) inhibition; actives 0.66% (n = 230,000); AlphaScreen L3MBTL1–H3K9me1 peptide binding; AID 485360; Potency, µM (highest dose often 57.1 µM), for inactives: at the top dose activity, negative = inhibition, actives largely listed as inhibitors; Q9Y468; further: potency means the concentration at half of the fitted maximal effect; on the % scale 0 is the no-effect control and ±100 the full control effect; nearly all actives have a fitted effect of over 60% in size
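Displacement of a biotinylated histone H3(1-15) peptide monomethylated at Lys9 (75 nM) from L3MBTL1 (50 nM) was measured by AlphaScreen after a 30 min room-temperature compound incubation; cefsulodin titration served as intraplate control.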
HP1b chromo inh = inhibitors of HP1-beta chromodomain binding to methylated histone tails; P83916; AlphaScreen HP1-beta / biotin-H3K9me3 peptide binding; actives 0.56% (n = 390,000); Potency, µM (highest dose often 114 µM), without a hit: top-dose activity change, negative = inhibition, hits mostly inhibitors; AID 540317; further: potency means the concentration at half of the fitted maximal effect; nearly all actives have a fitted effect of over 70% in size
Target sequence (P83916 whole entry, looked up): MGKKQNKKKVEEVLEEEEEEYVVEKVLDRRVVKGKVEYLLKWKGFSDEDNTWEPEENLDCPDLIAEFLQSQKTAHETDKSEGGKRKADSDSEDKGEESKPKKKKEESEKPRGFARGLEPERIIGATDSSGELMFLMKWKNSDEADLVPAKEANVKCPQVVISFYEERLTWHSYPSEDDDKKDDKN
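AlphaScreen: HP1-beta (50 nM) preformed 30 min with biotin-H3(1-18)K9me3 peptide (50 nM) in PBS pH 7.4, 0.01% Tween-20. Compound added for 30 min at RT, then streptavidin donor/nickel chelate acceptor beads (10 ug/mL) for 30 min.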
G9a inh = G9a (human) methyltransferase inhibition. actives 8.8% (n = 350,000). AID 504332. Potency, µM (top dose mostly 102 µM), inactives show at the top dose activity, negative = inhibition, hits mostly inhibitors. G9a H3K9 monomethylation, AlphaScreen, 2 h; further: potency means the concentration at half of the fitted maximal effect; on the % scale 0 is the no-effect control and ±100 the full control effect; nearly all actives have a fitted effect of over 75% in size
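Quantitative HTS format: methyltransferase activity on a biotin-tagged H3K9 peptide is measured by AlphaScreen, using a rabbit anti-monomethyl-H3K9 antibody with streptavidin donor and anti-IgG acceptor beads. Final levels are 20 nM enzyme, 500 nM peptide, 20 uM SAM; 2 h RT.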
BAZ2B block = BAZ2B (human) inhibition; AID 504333; Q9UIF8; Potency, µM (titrated, usually from 114 µM), inactives show at the highest dose activity change, negative = inhibition, most hits filed as inhibitors; actives 4.4% (n = 360,000); AlphaScreen BAZ2B-H3K14Ac peptide displacement; further: potency means the concentration at half of the fitted maximal effect; on the % scale 0 is the no-effect control and ±100 the full control effect; nearly all actives have a fitted effect of over 60% in size
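In this displacement format the biotinylated H3(5-23) peptide acetylated at Lys14 serves as ligand at 50 nM, with BAZ2B at 50 nM in PBS pH 7.4 containing 0.01% Tween-20. Donor and acceptor beads are 10 ug/mL final.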
Sfp PPTase inh = blocks B. subtilis Sfp PPTase activity | actives 3.5% (n = 310,000) | Potency, µM, inactives show largest response in the series, negative = inhibition, usual class: inhibitors | AID 1490 | Biochemical Sfp PPTase activity, qHTS;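 further: the enzyme is Sfp with the accession as filed and its product quenches rhodamine fluorescence; potency means the concentration at half of the fitted maximal effect; 0% = enzyme reaction without inhibitor and -100% = no enzyme wells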
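Step 1, compound plus 15 nM Sfp-PPTase, 15 min, room temperature. Step 2, add rhodamine-CoA (5 uM) and BHQ-2-YbbR (12.5 uM). Step 3, read 525/598 nm fluorescence at 0 and 30 min.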
JMJD2A Tudor = blocks the human JMJD2A Tudor domain. AlphaScreen JMJD2A-Tudor / H3K4me3 peptide binding. Potency, µM (highest dose often 114 µM), inactives show top-dose activity change, negative = inhibition, actives largely listed as inhibitors. actives 4.4% (n = 390,000); further: potency means the concentration at half of the fitted maximal effect; on the % scale 0 is the no-effect control and ±100 the full control effect; nearly all actives have a fitted effect of over 50% in size
JMJD2E inh-1 = inhibitors of human JMJD2E demethylase, 8HQ series round 1. Potency, µM (top dose mostly 57 µM), inactives show at the top dose activity, negative = inhibition, actives largely listed as inhibitors. AID 493212. actives 89% (n = 130). JMJD2E demethylase, FDH-coupled NADH fluorescence. shares compounds with BAZ2B block
Target sequence (B2RXH2 1-337 limits assumed): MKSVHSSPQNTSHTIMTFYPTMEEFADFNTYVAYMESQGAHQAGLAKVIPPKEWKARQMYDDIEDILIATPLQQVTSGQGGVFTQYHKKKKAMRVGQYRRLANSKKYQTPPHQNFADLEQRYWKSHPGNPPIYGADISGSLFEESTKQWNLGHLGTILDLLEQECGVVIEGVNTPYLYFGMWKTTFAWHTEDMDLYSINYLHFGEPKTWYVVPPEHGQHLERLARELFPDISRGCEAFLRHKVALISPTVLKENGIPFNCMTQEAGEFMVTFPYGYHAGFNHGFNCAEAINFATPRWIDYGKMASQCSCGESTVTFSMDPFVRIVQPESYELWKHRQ
ME-1 prolif = inhibitors of ME-1 leukemia cell proliferation, CBFb-RUNX1 project; shares compounds with BAZ2B block; ME-1 cell proliferation, ATP luminescence, 48 h; Potency, µM (top dose mostly 56.1 µM), without a hit: top-dose activity change, negative = inhibition, usual class: inhibitors; actives 20% (n = 140); AID 504370
JMJD2E inh-2 = JMJD2E (human) demethylase inhibition, confirmation. shares compounds with JMJD2A Tudor. Recombinant JMJD2E, FDH-coupled NADH fluorescence (FDH is formaldehyde dehydrogenase). Potency, µM (top dose mostly 56.8 µM), for inactives: at the top dose activity change, negative = inhibition, most hits filed as inhibitors. actives 93% (n = 140). AID 2677
FDH counter = counter-screen for JMJD2E inhibitors: Pseudomonas putida formaldehyde dehydrogenase; Potency, µM (highest dose often 56.7 µM), without a hit: at the highest dose activity, negative = inhibition, most hits filed as inhibitors; shares compounds with JMJD2A Tudor; FDH enzyme assay, NADH fluorescence kinetic; actives 10% (n = 140)
JMJD2E MS inh = human KDM4E demethylase inhibition; shares compounds with JMJD2A Tudor; recombinant JMJD2E demethylation, MALDI-TOF-MS; Potency, µM, usual class: inhibitors; actives 90% (n = 45); AID 2688;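 active means compounds whose IC50 for blocking JMJD2E demethylation is below 100 µM; inconclusive means dose dependent effect but IC50 above 100 µM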
Starred values were filed as active, the others as inactive; [ ] = remark or other dose. Unless noted, the call rests on the fitted dose curve; in most records, active means well fitted curve in the direction sought with a large enough effect; inconclusive means small, poorly fitted or top-dose-only effect, or another doubt; inactive means no such curve, though single readings can be large; an effect the other way counts as inactive or inconclusive.

What do the screens show for `Cc1cccc(-n2c(=O)c3c(c4cc(C)ccc4n3C)n(CC(=O)NCCC3=CCCCC3)c2=O)c1`?
HP1b chromo inh: 33%; G9a inh: 0%[59 µM]; BAZ2B block: -5%; JMJD2A Tudor: -7%

Results for Cc1ccc(S(=O)(=O)N[C@H]2COC(=O)CC=C[C@@H](C)[C@H]3C=C[C@H](O)[C@@H](COC(=O)CC=C[C@H]2C)O3)cc1 ?
Sfp PPTase inh: -2%

Results for COc1ccc(CCNC(=O)C2c3ccccc3C(=O)N2Cc2ccccc2)cc1OC (stereo not drawn) ?
HP1b chromo inh: 25%; G9a inh: 6%[59 µM]; BAZ2B block: 5%; JMJD2A Tudor: -2%

Results for Oc1cc(Nc2cccnc2)cc2cccnc12 ?
L3MBTL1 inh: 32µM*; HP1b chromo inh: 44%; G9a inh: -1%[12.7 µM]; BAZ2B block: 7.9µM*; JMJD2A Tudor: 45µM*; JMJD2E inh-1: 32µM*; JMJD2E inh-2: 32µM*; FDH counter: -18%; JMJD2E MS inh: 30*

How did O=C(c1ccc(Sc2ccccc2)c([N+](=O)[O-])c1)N1CCOCC1 do in these assays?
HP1b chromo inh: -6%; G9a inh: -7%; BAZ2B block: -26%; Sfp PPTase inh: 1%; JMJD2A Tudor: -32%

How did CN(C)c1cnc2c(O)cccc2c1 do in these assays?
JMJD2E inh-1: 20µM*; JMJD2E inh-2: 18µM*; FDH counter: -27%

How did Oc1cccc2c(-c3nn[nH]n3)ccnc12 do in these assays?
L3MBTL1 inh: -6%; HP1b chromo inh: 36%; G9a inh: 13%[12.7 µM]; BAZ2B block: 3.2µM*; JMJD2A Tudor: 13µM*; JMJD2E inh-1: 18µM*; JMJD2E inh-2: 10µM*; FDH counter: -18%; JMJD2E MS inh: 18*

How did O=C1CC(c2cccc(Cl)c2Cl)c2cc3c(cc2N1)OCCO3 (stereo not drawn) do in these assays?
HP1b chromo inh: 46%; G9a inh: -14%[59 µM]; BAZ2B block: -4%; JMJD2A Tudor: -3%

Results for CCCCc1nc2c(c3c1C[C@H](C)OC3)CN(C(=O)Nc1ccc(OC)cc1)CC2 ?
Sfp PPTase inh: 4%

What do the screens show for `O=C(NCc1ccccc1)C(=O)NCC(c1ccc2c(c1)OCO2)N1CCOCC1` (stereo not drawn)?
HP1b chromo inh: 17%[57 µM]; G9a inh: 6%[59 µM]; BAZ2B block: 3%; JMJD2A Tudor: -13%

How did NC(=O)c1ccnc2c(O)cccc12 do in these assays?
L3MBTL1 inh: 14µM*; HP1b chromo inh: 24%; G9a inh: -31%[0.501 µM]; BAZ2B block: 1.8µM*; JMJD2A Tudor: 22µM*; JMJD2E inh-1: 3.2µM*; JMJD2E inh-2: inconclusive; FDH counter: -27%

What do the screens show for `O=C(O)c1cc(Nc2nc(N3CCOCC3)nc(N3CCOCC3)n2)ccc1Cl`?
L3MBTL1 inh: -1%; HP1b chromo inh: 31%; G9a inh: 4%[59 µM]; BAZ2B block: 4%; Sfp PPTase inh: 24%; JMJD2A Tudor: -11%

How did O=C(c1ccc(F)cc1)N1CCN(Cc2ccccc2)CC1 do in these assays?
L3MBTL1 inh: 0%; HP1b chromo inh: 26%; G9a inh: 17%; BAZ2B block: -4%; Sfp PPTase inh: 6%; JMJD2A Tudor: -32%

Results for CC1(C)Oc2cc(N)c([N+](=O)[O-])cc2O1 ?
L3MBTL1 inh: -25%; HP1b chromo inh: -9%; G9a inh: inconclusive; BAZ2B block: -34%; Sfp PPTase inh: 4%; JMJD2A Tudor: -16%

Results for O=C(CN1C(=O)CCc2cc(S(=O)(=O)N3CCOCC3)ccc21)NCc1ccccc1Cl ?
HP1b chromo inh: 31%; G9a inh: -3%[12.7 µM]; BAZ2B block: -2%; JMJD2A Tudor: 3%

Results for Oc1cc(NCCc2cccnc2)cc2cccnc12 ?
L3MBTL1 inh: 28µM*; HP1b chromo inh: 54%; G9a inh: -47%[12.7 µM]; BAZ2B block: 5.6µM*; JMJD2A Tudor: 40µM*; JMJD2E inh-1: 32µM*; JMJD2E inh-2: 32µM*; FDH counter: -27%; JMJD2E MS inh: inconclusive

How did Cn1c(=O)c2c(nc(SCC(=O)Nc3ccccc3F)n2Cc2ccccc2F)n(C)c1=O do in these assays?
HP1b chromo inh: 36%; G9a inh: inconclusive; BAZ2B block: -28%; JMJD2A Tudor: -5%

How did Cc1ccc(NC(=O)C(NS(=O)(=O)c2ccc3c(c2)CCC(=O)N3)c2ccccc2)cc1C (stereo not drawn) do in these assays?
HP1b chromo inh: 17%; G9a inh: inconclusive; BAZ2B block: inconclusive; JMJD2A Tudor: -23%

Results for Oc1cc(Nc2ccncc2)cc2cccnc12 ?
L3MBTL1 inh: 22µM*; HP1b chromo inh: 41%; G9a inh: -27%[12.7 µM]; BAZ2B block: 4µM*; JMJD2A Tudor: 20µM*; JMJD2E inh-1: 25µM*; JMJD2E inh-2: 25µM*; FDH counter: -9%; JMJD2E MS inh: 20*

What do the screens show for `O=S(=O)(Nc1ccccc1)c1ccc(O)c2ncccc12`?
JMJD2E inh-1: 9.1µM*; JMJD2E inh-2: 9.1µM*; FDH counter: -27%

How did FC(F)(F)c1ccccc1-c1cncnc1NCCN1CCOCC1 do in these assays?
G9a inh: -1%[0.501 µM]; Sfp PPTase inh: 1%

What do the screens show for `COC(=O)c1ccc(O)c2ncccc12`?
JMJD2E inh-1: 20µM*; JMJD2E inh-2: 20µM*; FDH counter: -27%

Results for C=CN1CCCC1=O ?
Sfp PPTase inh: 5%; ME-1 prolif: -11%

What do the screens show for `COc1ccc(Nc2cc(O)c3ncccc3c2)cc1`?
L3MBTL1 inh: 32µM*; G9a inh: 17%[12.7 µM]; BAZ2B block: 28µM*; JMJD2E inh-1: 11µM*; JMJD2E inh-2: 9.1µM*; FDH counter: -36%; JMJD2E MS inh: 22*

How did Cc1ccc(NC(=O)Cn2c(O)c(N=NC(N)=O)c3ccccc32)cc1 do in these assays?
HP1b chromo inh: 12%; G9a inh: 3%; BAZ2B block: -22%; Sfp PPTase inh: 8%; JMJD2A Tudor: -9%

Source: PubChem
